Compounds with a hit are over-represented: about 11% of the library has one in this group of screens.
Pf growth 96h: P. falciparum growth inhibition at 96 hour, primary screen for plastid delayed-death inhibitors; 320,000 compounds, 6.9% hits; P. falciparum luciferase reporter growth, 96 h; AID 504834; Potency, µM (series often up to 28.7 µM), without a hit: at the highest dose activity change, negative = inhibition, usual class: inhibitors
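Cell-based qHTS: luciferase-tagged P. falciparum in erythrocytes (2% hematocrit, 0.05% parasitemia final) incubated with compounds for 96 hours, 37 C, 5% CO2; luciferase detection reagent then added and luminescence measured.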
AMA1-RON2 inh: disrupts binding of P. falciparum AMA1 to RON2 | AlphaScreen AMA1-biotinylated RON2 peptide binding | Potency, µM (highest dose often 58.2 µM), for the others: at the highest dose activity change, negative = inhibition, hits mostly inhibitors | 360,000 compounds, 0.2% hits | AID 720542;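 also: 0% = vehicle wells and -100% = peptide control; nearly all actives have a fitted effect of over 45% in size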
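AMA1 (3D7) with his tag at 25 nM final met compounds first, then biotinylated RON2 peptide at 25 nM; detection used donor plus acceptor beads, 10 µg/mL apiece, read by AlphaScreen after 30 min at room temperature.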
Pf growth 48h: inhibits P. falciparum growth in the first generation, 48 h | P. falciparum luciferase growth in erythrocytes, 48 h | Potency, µM (series often up to 28.7 µM), for the others: at the top dose activity change, negative = inhibition, hits mostly inhibitors | 310,000 compounds, 5.9% hits
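Growth was read as firefly luciferase luminescence after a 48 h, 37 C, 5% CO2 exposure of compounds to reporter-bearing P. falciparum cultures (0.1% parasitemia, 2% hematocrit final) in Albumax-supplemented RPMI 1640.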
HCV inhibitor: HCV inhibition. Huh7.5.1 HCVcc-Cre infection, luciferase reporter, 44 h. Potency, µM (series often up to 41.8 µM), for the others: top-dose activity change, negative = inhibition, hits mostly inhibitors. 340,000 compounds, 3.4% hits. AID 651820
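After 44 h co-culture of compound, cells and HCVcc-Cre (~0.5 moi), substrate is added for 15 min at room temperature and luciferase measured over 15 sec. Cells were seeded at 1,000/well and pre-cultured 4 h.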
An asterisk follows results filed as active; [ ] = dose if it differs, or a comment. Calls follow the shape of the dose curve; as a rule, active = well fitted curve in the direction sought with a large enough effect; inconclusive = small, poorly fitted or top-dose-only effect, or another doubt; inactive = no such curve, though single readings can be large; an effect the other way counts as inactive or inconclusive. Unless noted, % is scaled to controls: 0 for no effect and ±100 for the full control effect; potency is read from the fitted curve at half-maximal effect.

O=C(Nc1nc2n(n1)C(c1ccc(F)cc1)CC(c1ccccc1)N2)c1ccco1 (stereo not given) was read as Pf growth 96h inconclusive, AMA1-RON2 inh 77%, Pf growth 48h -20% and HCV inhibitor 8%.
For Cc1cccc2sc(N(CCCN(C)C)C(=O)CCc3ccccc3)nc12 the results were Pf growth 96h 1.9µM*, AMA1-RON2 inh inconclusive, Pf growth 48h inconclusive and HCV inhibitor 10µM*.
For OC(c1cc(-c2ccc(Cl)cc2)nc2ccccc12)C1CCCCN1 (stereo not given) the results were Pf growth 96h 0.052µM*, AMA1-RON2 inh 0%, Pf growth 48h 0.037µM* and HCV inhibitor inconclusive.
For Cc1ccc2c(COC(=O)C3=COCCO3)cc(=O)oc2c1 the results were Pf growth 96h inconclusive, AMA1-RON2 inh 0% and HCV inhibitor 1%.
Screening COc1ccccc1-c1nn(-c2ccccc2)cc1C(=O)N1CCc2ccccc2C1 returned Pf growth 96h 3.7µM*, AMA1-RON2 inh -8%, Pf growth 48h inconclusive and HCV inhibitor inconclusive.
For CCOC(=O)N1CCN(C(=O)C(CC(C)C)NS(=O)(=O)c2ccc3c(c2)oc(=O)n3C)CC1 (stereo not given) the results were Pf growth 96h 10µM*, AMA1-RON2 inh 3% and HCV inhibitor 8%.
Screening O=C(CS(=O)CC(=O)Nc1cccnc1)Nc1ccc(F)cc1 (stereo not given) returned Pf growth 96h -2%, AMA1-RON2 inh 9%, Pf growth 48h inconclusive and HCV inhibitor 0%.
For OC1(c2cccc(C(F)(F)F)c2)CCN(c2ncnc3c2[nH]c2ccccc23)CC1 the results were Pf growth 96h 69%, AMA1-RON2 inh 21%, Pf growth 48h 38% and HCV inhibitor inconclusive.
`COC(=O)C(Cc1cccc(C)n1)(c1ccccc1)c1ccccc1` gave Pf growth 96h inconclusive, AMA1-RON2 inh -6%, Pf growth 48h 9.3µM* and HCV inhibitor -21%.
Screening CSC1=NCCN1C(=O)Cc1ccc(F)cc1 returned Pf growth 96h 9.3µM*, AMA1-RON2 inh 12% and HCV inhibitor 9%.
For COC(=O)C1=C(c2ccc3ccccc3c2)C[C@@H]2CC[C@H]1N2C(=O)NC1CC1 the results were Pf growth 96h inconclusive, AMA1-RON2 inh 2%, Pf growth 48h inconclusive and HCV inhibitor -3%.
Screening Cc1ccc(S(=O)(=O)NN=C2C3CC4CC(C3)CC2C4)cc1 returned Pf growth 96h 10%, AMA1-RON2 inh 12%, Pf growth 48h 1% and HCV inhibitor 12%.
Screening CCCCCN(C(=O)CCC(=O)OC(C)C(=O)c1ccccc1)c1c(N)n(CCCC)c(=O)[nH]c1=O (stereo not given) returned Pf growth 96h 43%, AMA1-RON2 inh -15%, Pf growth 48h 36% and HCV inhibitor 1%.
CCCCCCNC(=O)CC(c1ccccc1)c1cc(Br)ccc1O (stereo not given) was read as Pf growth 96h inconclusive, AMA1-RON2 inh 2%, Pf growth 48h 12µM* and HCV inhibitor inconclusive.
`CCNc1sc(S(C)(=O)=O)nc1S(=O)(=O)c1ccc(Cl)cc1` gave Pf growth 96h inconclusive, AMA1-RON2 inh -1%, Pf growth 48h inconclusive and HCV inhibitor -22%.
Cc1ccc(C(=O)N/N=C/c2cccc(OC(=O)/C=C/c3ccco3)c2)cn1 was read as Pf growth 96h inconclusive, AMA1-RON2 inh 7%, Pf growth 48h 31% and HCV inhibitor 4%.
For COC(=O)C[C@](O)(CCCC(C)(C)O)C(=O)O[C@@H]1C(OC)=C[C@]23CCCN2CCc2cc4c(cc2[C@H]13)OCO4 the results were Pf growth 96h 0.0067µM* and Pf growth 48h 0.0095µM*.
Screening CCOC(=O)C1CCCN(C(=O)c2ccc(F)c(C)c2)CC1 (stereo not given) returned AMA1-RON2 inh -1%.
OCCN1C2=NCCCN2c2ccccc21 was read as Pf growth 96h 7.4µM*, AMA1-RON2 inh 5%, Pf growth 48h 0% and HCV inhibitor 10%.
For CN(C)NC(=O)c1ccc([N+](=O)[O-])s1 the results were Pf growth 96h 12µM*, AMA1-RON2 inh -4%, Pf growth 48h 10µM* and HCV inhibitor -3%.
Cc1nn(-c2ccccc2)c(Cl)c1C(=O)N1CCN(c2ncnc3c2cnn3-c2ccccc2)CC1 was read as Pf growth 96h inconclusive, AMA1-RON2 inh -11%, Pf growth 48h inconclusive and HCV inhibitor 2.2µM*.
CC(=O)NC12CC3CC(C1)CC(C(=O)Nc1nccs1)(C3)C2 was read as Pf growth 96h 6.6µM*, AMA1-RON2 inh -1%, Pf growth 48h inconclusive and HCV inhibitor 11%.
For COc1ccc(C2=Nc3ccccc3N(C(=O)Cc3cc(OC)cc(OC)c3)C2C(=O)NC(C)(C)C)cc1 (stereo not given) the results were AMA1-RON2 inh -17%.
`COc1ccc(Nc2nc(-c3ccccc3O)nc3ccccc23)cc1` gave Pf growth 96h inconclusive, AMA1-RON2 inh -16%, Pf growth 48h inconclusive and HCV inhibitor inconclusive.
Screening OC(c1cc(C(F)(F)F)nc2c(Cl)cc(Cl)cc12)C1CCCCN1 (stereo not given) returned Pf growth 96h 0.0033µM*, AMA1-RON2 inh inconclusive, Pf growth 48h 0.013µM* and HCV inhibitor inconclusive.
`COc1ccc(OC)c(N2Cc3ccccc3C2)c1` gave Pf growth 96h 12µM*, AMA1-RON2 inh -9%, Pf growth 48h 5.9µM* and HCV inhibitor inconclusive.
For CC(=O)[C@@]1(O)CC[C@H]2[C@H]3C[C@@H](C)C4=CC(=O)C=C[C@]4(C)[C@@]3(F)[C@@H](O)C[C@]21C the results were Pf growth 96h inconclusive and Pf growth 48h -18%[12.8 µM].
For COC(=O)c1ccccc1OCc1cccc(C)n1 the results were Pf growth 96h 16%, AMA1-RON2 inh 0%, Pf growth 48h 8% and HCV inhibitor inconclusive.
`CC(C)CCOP(=O)(c1ccc(N(C)C)cc1)C(O)c1ccc(N(C)C)cc1` (stereo not given) gave Pf growth 96h inconclusive, AMA1-RON2 inh -1%, Pf growth 48h inconclusive and HCV inhibitor 13%.
Screening Cn1c(=O)c2c(nc(NCCCO)n2CCc2ccccc2)n(C)c1=O returned Pf growth 96h 38%, AMA1-RON2 inh 6%, Pf growth 48h 4% and HCV inhibitor 12%.
CC(C)C(=O)N1CCN(c2ccccc2NC(=O)c2ccco2)CC1 was read as Pf growth 96h 30%, AMA1-RON2 inh 3%, Pf growth 48h 4.7µM* and HCV inhibitor 7%.
Cc1ccc2cc(CCNC(=O)c3ccc(S(=O)(=O)N4CCOCC4)cc3)c(=O)[nH]c2c1C was read as Pf growth 96h 12µM*, AMA1-RON2 inh -7%, Pf growth 48h inconclusive and HCV inhibitor inconclusive.
For O=C(Nc1ccccc1F)c1ccc([N+](=O)[O-])s1 the results were Pf growth 96h 4.1µM*, AMA1-RON2 inh -19%, Pf growth 48h 10µM* and HCV inhibitor inconclusive.

Screening data as filed in PubChem.
